Assay results published in PubChem BioAssay AID1159580 (chemical genetic matrix, 2015).
Several values for one entry are separate records, joined by “and”; a condition that tells them apart may be missing. Identical values can stand only once. Screen size: about 5,500 compounds; about 2,000 (36%) were called active. About 18% were inconclusive and are not listed. Rule as the data show it: active = normalized growth mostly below about 0.91 (no sharp cut-off); inconclusive = no clear call, values can overlap the other calls; inactive = mostly above about 0.92. This is one part of the list.

Assay: chemical genetic growth profiling, strain panel (AID 1159580);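 also: tested at 20 µM; growth read once vehicle control cultures reached saturation at 30 °C; 1 = growth at the plate median or of vehicle wells; lower values mean less growth of the strain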
Conditions: S. cerevisiae deletion strains, growth OD

Measured: normalized growth

NS(=O)(=O)c1cc(C2(O)NC(=O)c3ccccc32)ccc1Cl (stereo not given)
inactive: locus YAL021C, strain ccr4, stronger effect = lower value 0.958 | locus YAL026C, strain drs2, stronger effect = lower value 0.991 | locus YAL030W, strain snc1, stronger effect = lower value 0.993 | locus YBL061C, strain skt5, stronger effect = lower value 0.996 | locus YBR009C, strain hhf1, stronger effect = lower value 1.01 | locus YBR021W, strain FUR4, stronger effect = lower value 1.02 | locus YBR023C, strain chs3, stronger effect = lower value 0.992 | locus YBR171W, strain sec66, stronger effect = lower value 0.985 | locus YBR229C, strain ROT2, stronger effect = lower value 1.01 | locus YBR231C, strain swc5, stronger effect = lower value 0.972 | locus YBR279W, strain paf1, stronger effect = lower value 0.996 | locus YCL011C, strain gbp2, stronger effect = lower value 0.99 | locus YCL016C, strain dcc1, stronger effect = lower value 0.987 | locus YCL029C, strain bik1, stronger effect = lower value 1.02 | locus YCL061C, strain MRC1, stronger effect = lower value 0.986 | locus YCL069W, strain vba3, stronger effect = lower value 0.999 | locus YCR088W, strain abp1, stronger effect = lower value 0.994 | locus YDL005C, strain med2, stronger effect = lower value 0.974 | locus YDL035C, strain GPR1, stronger effect = lower value 0.997 | locus YDL040C, strain nat1, stronger effect = lower value 0.995 | locus YDL074C, strain BRE1, stronger effect = lower value 1.03 | locus YDL101C, strain DUN1, stronger effect = lower value 1.02 | locus YDL134C, strain PPH21, stronger effect = lower value 1 | locus YDL185W, strain tfp1, stronger effect = lower value 1.03 | locus YDL192W, strain arf1, stronger effect = lower value 1.01 | locus YDR001C, strain nth1, stronger effect = lower value 0.99 | locus YDR069C, strain doa4, stronger effect = lower value 0.993 | locus YDR101C, strain arx1, stronger effect = lower value 1 | locus YDR137W, strain rgp1, stronger effect = lower value 1.01 | locus YDR159W, strain sac3, stronger effect = lower value 1.01 | locus YDR162C, strain NBP2, stronger effect = lower value 1.01 | locus YDR195W, strain ref2 0.929 | locus YDR297W, strain sur2, stronger effect = lower value 0.995 | locus YDR318W, strain mcm21, stronger effect = lower value 1.02 | locus YDR334W, strain swr1, stronger effect = lower value 1.01 | locus YDR335W, strain msn5, stronger effect = lower value 0.991 | locus YDR388W, stronger effect = lower value 1.02 | locus YDR392W, strain spt3, stronger effect = lower value 1.04 | locus YDR502C, strain sam2, stronger effect = lower value 1.02 | locus YEL003W, strain gim4, stronger effect = lower value 0.985 | locus YEL037C, strain rad23, stronger effect = lower value 0.992 | locus YEL061C, strain CIN8 (second series), stronger effect = lower value 1 | locus YEL061C, strain CIN8, stronger effect = lower value 1.01 | locus YER015W, strain faa2, stronger effect = lower value 0.985 | locus YER016W, strain bim1, stronger effect = lower value 0.997 | locus YER110C, stronger effect = lower value 1.02 | locus YER111C, strain swi4, stronger effect = lower value 0.997 | locus YER155C, strain BEM2 (second series), stronger effect = lower value 0.939 | locus YER155C, strain BEM2, stronger effect = lower value 1.01 | locus YER167W, strain BCK2, stronger effect = lower value 1.01 | locus YFR010W, strain ubp6, stronger effect = lower value 0.982 | locus YGL078C, strain dbp3, stronger effect = lower value 1.02 | locus YGL086W, strain mad1, stronger effect = lower value 1.01 | locus YGL167C, strain pmr1, stronger effect = lower value 0.99 | locus YGL173C, strain kem1, stronger effect = lower value 0.968 | locus YGL227W, strain vid30, stronger effect = lower value 0.997 | locus YGL240W, strain doc1, stronger effect = lower value 0.964 | locus YGL248W, strain PDE1, stronger effect = lower value 1.02 | locus YGL253W, strain hxk2, stronger effect = lower value 1 | locus YGR078C, strain PAC10, stronger effect = lower value 1.02 | locus YGR135W, strain pre9, stronger effect = lower value 1.04 | locus YGR229C, strain SMI1, stronger effect = lower value 1.01 | locus YGR252W, strain gcn5, stronger effect = lower value 0.991 | locus YHR013C, strain ard1, stronger effect = lower value 0.952 | locus YHR027C, strain rpn1, stronger effect = lower value 0.99 | locus YHR030C, strain SLT2, stronger effect = lower value 1.01 and 0.984 | locus YHR079C, strain IRE1 (second series), stronger effect = lower value 1.01 | locus YHR079C, strain IRE1, stronger effect = lower value 0.99 | locus YHR094C, strain hxt1, stronger effect = lower value 1.01 | locus YHR129C, strain ARP1, stronger effect = lower value 1.01 | locus YHR142W, strain chs7, stronger effect = lower value 1.01 | locus YHR200W, strain rpn10, stronger effect = lower value 1.02 | locus YIL066C, strain RNR3, stronger effect = lower value 1.01 | locus YIL073C, strain SPO22, stronger effect = lower value 1.06 | locus YIL125W, strain kgd1, stronger effect = lower value 1.01 | locus YIR030C, strain dcg1, stronger effect = lower value 1.03 | locus YJL092W, strain hpr5, stronger effect = lower value 0.993 | locus YJL095W, strain BCK1 (second series), stronger effect = lower value 0.997 | locus YJL095W, strain BCK1, stronger effect = lower value 1.03 and 0.98 | locus YJL115W, strain asf1, stronger effect = lower value 0.983 | locus YJL129C, strain trk1, stronger effect = lower value 0.979 | locus YJL134W, strain LCB3, stronger effect = lower value 1 | locus YJL154C, strain vps35, stronger effect = lower value 0.984 | locus YJL164C, strain tpk1, stronger effect = lower value 0.981 | locus YJL166W, strain qcr8, stronger effect = lower value 0.977 | locus YJL168C, strain set2, stronger effect = lower value 1.02 | locus YJL187C, strain SWE1 (second series), stronger effect = lower value 1.03 | locus YJL187C, strain SWE1, stronger effect = lower value 0.991 | locus YJR043C, strain POL32, stronger effect = lower value 0.986 | locus YJR066W, strain TOR1, stronger effect = lower value 0.946
